Source: PubChem
CYP2C9 inhib = blockers of cytochrome P450 2C9 activity – biochemical, luminescence, ADME assay, primary screen; P11712; CYP2C9 Supersomes, luciferin-H conversion; inhibition, % at 5 µM; 20% of 96,000 active;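 active = blocking of liver enzyme CYP2C9 beyond about 50% at 5 µM, limit read from the data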
Target sequence (P11712 whole entry, looked up): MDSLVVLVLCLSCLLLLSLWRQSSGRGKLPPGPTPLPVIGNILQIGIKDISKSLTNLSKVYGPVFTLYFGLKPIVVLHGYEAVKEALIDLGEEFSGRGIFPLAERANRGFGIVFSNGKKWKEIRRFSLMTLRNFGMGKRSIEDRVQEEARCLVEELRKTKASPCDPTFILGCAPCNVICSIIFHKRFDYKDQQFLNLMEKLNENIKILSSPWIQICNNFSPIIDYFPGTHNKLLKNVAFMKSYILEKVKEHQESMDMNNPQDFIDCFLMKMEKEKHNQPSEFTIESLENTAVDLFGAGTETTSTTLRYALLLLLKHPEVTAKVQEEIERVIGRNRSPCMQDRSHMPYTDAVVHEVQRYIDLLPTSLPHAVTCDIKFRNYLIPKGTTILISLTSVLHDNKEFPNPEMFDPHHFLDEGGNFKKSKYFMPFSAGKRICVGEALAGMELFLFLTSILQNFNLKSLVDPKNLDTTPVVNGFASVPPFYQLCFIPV
EphB4 antag = EphB4-ephrin-B2 interaction antagonists, primary screen, biochemical, TNYL-RAW peptide probe, fluorescence polarization. EphB4 LBD / TNYL-RAW-Alexa532 peptide. 0.15% of 97,000 active. Ephrin type-B receptor 4 (Homo sapiens), P54760. inhibition, % at 7 µM;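 active = inhibition above the screen-wide mean inhibition plus 3 SD, cut at about 15% in these data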;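 also: 0% = DMSO wells and 100% = excess unlabeled TNYL-RAW peptide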
CYP2C9 activ = human CYP2C9 activators, primary screen, biochemical, luminescence; Cytochrome P450 2C9 (Homo sapiens), P11712; recombinant CYP2C9, luciferin-H conversion; hits give high values; factor 1 = untreated enzyme, 0 = blocked; activation factor at 5 µM; 1.4% of 96,000 active; AID 1024, 2008;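 active = activation factor of 2 or more for CYP2C9 at a 5 µM dose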;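 also: 0 = sulfaphenazole-blocked wells and 1 = vehicle-only wells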
CYP2C19 inhib = blockers of cytochrome P450 2C19 activity – biochemical, luminescence, ADME assay, primary screen | AID 778, 2007 | inhibition, % at 5 µM | 21% of 96,000 active | CYP2C19 Supersomes, luciferin-H EGE luminescence, 30 min | P33261;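 active = CYP2C19 inhibition above a set limit at 5 µM in the primary screen, cut at about 50% in these data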;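 also: plate controls were negative control wells for no effect and 2.5 mM tranylcypromine positive control for full effect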
CYP2C19 act = human CYP2C19 activators, primary screen, biochemical, luminescence; recombinant CYP2C19, luciferin-H EGE luminescence; hits give high values; 0 = fully inhibited enzyme, 1 = untreated enzyme; activation factor at 5 µM; 96,000 tested, under 10 active; AID 1025, 2008;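 active = activation factor of at least 2 at 5 µM in the primary screen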;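 also: 0 = wells with 2.5 mM tranylcypromine and 1 = vehicle-only wells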
Numbers without * were called inactive; · = no result shown. Sampled rows, rich in hits. Any-hit rate of the full collection: about 27%.

SMILES | CYP2C9 inhib | EphB4 antag | CYP2C9 activ | CYP2C19 inhib | CYP2C19 act
Cc1ncc(C[n+]2csc(CCOC(=O)CC3C4CC5CC(C4)CC3C5)c2C)c(N)n1 (stereo not drawn) | 7.1 | 2.0 | 0.9 | -6.1 | 1.1
COc1ccc(N/N=C(/C#N)S(=O)(=O)c2nsc(C)c2C#N)cc1 | 81.7* | -6.5 | 0.2 | 9.3 | 0.9
OCCN1CCN(c2ncnc3c2sc2nc(N4CCOCC4)c4c(c23)CCC4)CC1 | 78.6* | · | 0.2 | 83.9* | 0.2
COC(=O)c1sccc1NC(=O)/C=C\c1ccc(Cl)cc1Cl | 13.5 | 6.4 | 0.9 | 8.0 | 0.9
CC(NC(=O)CCc1ccc(S(=O)(=O)NC2CCCCC2)cc1)c1ccccc1 (stereo not drawn) | 79.3* | 3.5 | 0.2 | 96.0* | 0
CC(=O)NC(CCS(C)(=O)=O)C(=O)Nc1c(F)cccc1F (stereo not drawn) | -14.5 | -5.4 | 1.1 | -17.4 | 1.2
CC(Sc1ccccn1)C(=O)Nc1ccccc1 (stereo not drawn) | 36.3 | -2.9 | 0.6 | 80.8* | 0.2
Cc1cc2c(c(=O)o1)C(Cc1ccccc1)C(C#N)=C(N)O2 (stereo not drawn) | 63.0* | 8.8 | 0.4 | 86.5* | 0.1
C=C(c1cccc2ccccc12)P(=O)(O)O | -10.0 | 3.0 | 1.1 | -16.8 | 1.2
C=CCn1c(Cc2cccs2)nnc1SCC(=O)Nc1cccc(OC)c1 | 31.1 | -2.6 | 0.7 | 43.8 | 0.6
COc1ccc(OC)c(NC2c3ncccc3C(=O)N2Cc2ccco2)c1 (stereo not drawn) | 27.0 | -8.8 | 0.7 | 29.3 | 0.7
CC(=O)Nc1nc(C)c(-c2csc(Nc3cccc([N+](=O)[O-])c3)n2)s1 | 89.4* | -1.1 | 0.1 | 82.7* | 0.2
CCOC(=O)c1cnc(SC)nc1Sc1cc(Cl)ccc1Cl | 21.4 | -4.4 | 0.8 | -1.2 | 1
Cc1cc(-c2ccccc2)nc2cc(C(=O)N(Cc3ccccc3)Cc3ccccc3)nn12 | · | 0.6 | · | · | ·
Nc1nc(CSCCO)nc(Nc2ccc(F)cc2)n1 | 14.0 | -2.3 | 0.9 | 18.8 | 0.8
CC(Nc1ccc(Br)cn1)c1cc(Cl)ccc1O (stereo not drawn) | 85.9* | -4.1 | 0.1 | 82.0* | 0.2
COc1ccc(S(=O)(=O)N(C)CC(=O)NC2CCCCC2)cc1OC | -60.7 | -1.7 | 1.6 | 29.0 | 0.7
O=C(CN1CCC(C(O)(c2ccccc2)c2ccccc2)CC1)Nc1cc(Cl)ccc1Cl | 64.7* | 0.1 | 0.4 | 16.9 | 0.8
CC(C)CC(=O)Nc1ccc(C(=O)Cn2nc(C(=O)O)c3ccccc3c2=O)cc1 | 47.6 | 4.5 | 0.5 | 15.9 | 0.8
Cc1cc(C=O)c(C)n1-c1ccc(N2CCCC2)c([N+](=O)[O-])c1 | 43.6 | 0.3 | 0.6 | 70.2* | 0.3
CC(=O)c1ccc(OCCCC(=O)NC2=NCCS2)cc1 | -3.5 | -7.6 | 1 | 39.2 | 0.6
CCCCCCCCCCCC(=O)N/N=C/c1ccco1 | 55.7* | 6.2 | 0.4 | 25.8 | 0.7
COc1ccc(-c2nnc(SCC(=O)Nc3ccc4c(c3)OCCO4)n2N)cc1OC | 58.3* | 0.0 | 0.4 | 3.6 | 1
O=C1CSC(=Nc2cc(Cl)ccc2Cl)N1 | 72.2* | 2.8 | 0.3 | 12.9 | 0.9
Cc1ccc(/C(=N\O)c2oc3c(C)c4oc(=O)cc(C)c4cc3c2C)cc1 | · | -3.6 | · | · | ·
SMILES | CYP2C9 inhib | EphB4 antag | CYP2C9 activ | CYP2C19 inhib | CYP2C19 act
COc1ccc(OC)c(NC(=O)[C@H]2CC=CC[C@H]2C(=O)O)c1 | -1.7 | -8.4 | 1 | 2.8 | 1
COC(=O)c1ccc(N2C(=O)CC(N(C)CCc3ccc(OC)c(OC)c3)C2=O)cc1 (stereo not drawn) | 54.5* | 1.7 | 0.5 | 61.5* | 0.4
Cc1cccc(/N=C/c2c(O)cc(C)oc2=O)n1 | -11.0 | · | 1.1 | -14.6 | 1.1
Cc1nn(-c2cccc3cccnc23)c(=O)c2ccccc12 | -0.5 | 5.7 | 1 | -20.5 | 1.2
CCOC(=O)Cc1csc(NC(=O)CCS(=O)(=O)Cc2ccccc2)n1 | 53.4* | -1.2 | 0.5 | 31.2 | 0.7
COc1ccccc1CNc1ccc(N2CCOCC2)c(C(=O)O)c1 | -4.4 | 0.5 | 1 | -8.8 | 1.1
CCOCCCn1c(=S)[nH]c2cc(C(=O)N3CCC(C(N)=O)CC3)ccc2c1=O | 7.1 | -1.3 | 0.9 | -10.2 | 1.1
O=C(Cn1cnc2c(oc3ccccc32)c1=O)NCC1CCCO1 (stereo not drawn) | 16.7 | 0.2 | 0.8 | -2.3 | 1
